SMILES strings stand for the structures. Unmarked numbers belong to inactive results. Inconclusive results are not listed. Calls of active or inactive are those of the source. Unless noted, the call rests on the fitted dose curve.

We go through nine molecules from PubChem BioAssay (NCATS).

Test [1] in a line: Cell Viability - BJ (AID 421).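 Further: potency means the concentration at half of the fitted maximal effect; cells exposed to compound for 40 hours at 37 °C before readout.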 The following applies: BJ fibroblast viability, qHTS. The method, boiled down: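 Luminescent ATP signal (CellTiter-Glo, 20 min at room temperature) served as the read-out of viable BJ cells after 40 hours of compound treatment. Responses were scaled between DMSO and 100 uM tamoxifen, and AC50 values were obtained by Hill modeling.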
In general terms: qHTS replaces the single test concentration by a dilution series.

A short description of test [2]: Cell Viability - Jurkat (AID 426;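 active means dose-dependent loss of cell ATP signal giving a full or clear fitted curve, ranked by lower potency value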;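 further: potency means the concentration at half of the fitted maximal effect; cells exposed to compound for 40 hours at 37 °C before ATP read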). The following applies: qHTS. The method, boiled down:
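Cells of the human T-cell leukemia line Jurkat (E6-1) are seeded at 5000 per well, treated with compound across a concentration range for 40 hours at 37 °C, then lysed with CellTiter-Glo; luminescence reports ATP.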

Test [3] in a line: Cell Viability - Hek293 (AID 427;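 active means compounds whose dose-response curve shows a full or clear partial loss of cell viability, called from curve shape rather than a numeric limit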;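 further: potency means the concentration at half of the fitted maximal effect; cells exposed to compound for 40 hours at 37 °C before reading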). The following applies: qHTS. Put shortly:
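Luminescent ATP read-out (CellTiter-Glo, 20 min RT) after 40 hr compound exposure at 37 °C in complete medium. Signal normalized to DMSO (basal) and 100 uM tamoxifen (100% inhibition); concentration-response fitted with the standard Hill equation to give AC50.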

Test [4] can be described thus: Cell Viability - HepG2 (AID 433).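 Further: potency means the concentration at half of the fitted maximal effect; potency for ATP loss meaning cytotoxicity.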 The following applies: qHTS. The method, boiled down:
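HepG2 cells, 1500 per well, treated 40 hr at 37 °C in complete medium; viability from intracellular ATP by CellTiter-Glo luminescence. Normalized to DMSO and 100 uM tamoxifen; AC50 from Hill fit of qHTS concentration-response.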

Test [5] can be described thus: Cell Viability - MRC5 (AID 434).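 Further: potency means the concentration at half of the fitted maximal effect; potency reflects cytotoxicity seen as loss of intracellular ATP.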 The following applies: MRC5 lung fibroblast viability, qHTS. Put shortly: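 Decrease in intracellular ATP, quantified by luciferase light output, reflects compound toxicity toward MRC5 cells exposed for 40 hr in complete culture medium. Concentration-response curves, scaled between DMSO and 100 uM tamoxifen, gave AC50 values.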
A short description of test [6]: Cell Viability - SK-N-SH (AID 435).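 Further: potency means the concentration at half of the fitted maximal effect; compound exposure lasted 40 h at 37 °C.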 The following applies: SK-N-SH neuroblastoma cell viability qHTS. The method, boiled down:
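SK-N-SH neuroblastoma cells (1500/well) treated 40 h at 37 °C in complete medium; viability read as cellular ATP by CellTiter-Glo luminescence. Normalized to DMSO and 100 uM tamoxifen; AC50 from Hill fits of qHTS concentration-response.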

Test [7] addresses Cytochrome P450 1A2 (Homo sapiens) (UniProt P05177). Briefly: p450-cyp1a2 (AID 410). Further: potency means the concentration at half of the fitted maximal effect.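 On activity change, negative = inhibition: -100% = full effect of reference inhibitor.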 The following applies: recombinant CYP1A2, luciferin-ME demethylation, luminescence; series mostly up to 25.6 µM. Put shortly:
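O-Demethylation of luciferin 6' methyl ether by human CYP1A2 is monitored as luciferase luminescence. Substrate sits at Km (100uM); enzyme is 20nM. Values are scaled to 57 uM furafylline as maximal inhibition.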

Test [8] is described as follows: AP1 Signaling Pathway (AID 357; active means well fitted curve in either direction with a large enough effect, not every such curve was filed as active;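 further: ME-180 reporter cells stimulated with EGF at its EC50 level; on the % scale 0 is the no-effect control and ±100 the full control effect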). The following applies: ME-180 (cervical carcinoma) AP-1-bla reporter, EGF-induced, beta-lactamase ratio, 5 h; series mostly up to 17.2 µM. The method, boiled down: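 Beta-lactamase reporter under AP-1 response element, ME-180 background. Stimulus: EC50 EGF. Compound exposure 5 h, 37 °C. Detection: CCF4, 2.5 h RT, 460/530 nm. Values: AC50 from titration.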

Test [9] in a line: NFAT Signaling Pathway (AID 444; active means well fitted curve in either direction with a large enough effect, not every such curve was filed as active;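 further: carbachol stimulus at about its EC50 of 1 µM final; on the % scale 0 is the no-effect control and ±100 the full control effect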). The following applies: Jurkat NFAT-bla M1, carbachol, beta-lactamase ratio, 5 h; series mostly up to 17.2 µM. The source says: NCGC Assay Overview: The nuclear factor of activated T cells (NFAT) family of transcription factors has been found primarily in most immune system cells and some other non-immune cells. NFAT plays the immunomodulatory role, primarily in T-cell activation and differentiation. NFAT target genes are also involved in the regulation of apoptosis and differentiation in non-immune cell types. The NFAT sequence was engineered to the upstream of the ?-lactamase reporter gene and transfected into Jurkat cells with co-transfection of muscarinic receptor1 [provided by Invitrogen Corp]. When an extracellular stimulus, such as carbachol, binds to the GPCR M1 receptor, it stimulates a signaling cascade that activates NFAT response element and ?-lactamase expression by phosphorylating the NFAT binding protein. This cell based ?-lactamase reporter gene assay can accurately monitor any changes occurring along the NFAT pathway, and can be used for screening small molecule inhibitor or activator upon activation by carbachol EC50 concentration. A small molecular library were screened in a titration series resulting in AC50s (can be either IC50s or EC50s).
NCGC Assay Protocol Summary: The cells were prepared in RPMI 1640 medium containing 0.1% dialyzed FBS and 25 mM HEPES at 1.6 x 10^6cell/ml. The assay was performed in 1536-well plate format as follows: 5 ul of cell preparation 23 nl of compounds 1ul of carbachol (final concentration 1 uM) Briefly centrifuge the plates and incubate at 37 °C for 5 hours 1 ul of CCF4 dye mixture Incubate the plates at RT for 1 hour Read the plate in EnVision plate reader (Ex= 405nm, and Em1=460nm and Em2=530nm). The %Activity was determined from the ratio of 460nm/530nm. Data normalization and AC50 calculations were accomplished using GeneData software.

Test [10] deals with Lysosomal acid glucosylceramidase (Homo sapiens) (UniProt P04062). As to the kind of experiment: Glucocerebrosidase-p2 (AID 348; in the data active means potency below about 10 µM; further: potency means the concentration at half of the fitted maximal effect). The following applies: purified GBA, blue fluorogenic substrate, 40 min. The method, boiled down: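 Normal human glucocerebrosidase (0.2 nM) with blue fluorogenic substrate (80 uM final) in citrate/phosphate pH 5.9 with 10mM sodium taurocholate, 0.01% tween-20; 40 min RT, NaOH/glycine stop; fluorescence Ex 365/Em 440; AC50 from a titration from 0.6 nM upwards.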
Chain of Lysosomal acid glucosylceramidase (Homo sapiens) (P04062 whole entry, looked up): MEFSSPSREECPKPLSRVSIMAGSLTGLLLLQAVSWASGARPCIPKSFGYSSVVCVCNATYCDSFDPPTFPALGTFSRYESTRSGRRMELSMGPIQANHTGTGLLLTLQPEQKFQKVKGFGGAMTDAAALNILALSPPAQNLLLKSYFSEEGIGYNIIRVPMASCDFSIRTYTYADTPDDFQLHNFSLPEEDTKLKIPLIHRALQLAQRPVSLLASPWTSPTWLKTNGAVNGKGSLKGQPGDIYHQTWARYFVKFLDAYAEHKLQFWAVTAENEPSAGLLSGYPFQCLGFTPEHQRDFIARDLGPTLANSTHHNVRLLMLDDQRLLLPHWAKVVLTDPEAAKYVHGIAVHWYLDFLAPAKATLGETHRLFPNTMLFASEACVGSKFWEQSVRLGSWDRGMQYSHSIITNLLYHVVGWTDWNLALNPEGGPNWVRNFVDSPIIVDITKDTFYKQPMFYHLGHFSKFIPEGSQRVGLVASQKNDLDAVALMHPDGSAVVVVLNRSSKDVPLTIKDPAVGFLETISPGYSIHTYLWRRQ

Chain of Cytochrome P450 1A2 (Homo sapiens) (P05177 whole entry, looked up): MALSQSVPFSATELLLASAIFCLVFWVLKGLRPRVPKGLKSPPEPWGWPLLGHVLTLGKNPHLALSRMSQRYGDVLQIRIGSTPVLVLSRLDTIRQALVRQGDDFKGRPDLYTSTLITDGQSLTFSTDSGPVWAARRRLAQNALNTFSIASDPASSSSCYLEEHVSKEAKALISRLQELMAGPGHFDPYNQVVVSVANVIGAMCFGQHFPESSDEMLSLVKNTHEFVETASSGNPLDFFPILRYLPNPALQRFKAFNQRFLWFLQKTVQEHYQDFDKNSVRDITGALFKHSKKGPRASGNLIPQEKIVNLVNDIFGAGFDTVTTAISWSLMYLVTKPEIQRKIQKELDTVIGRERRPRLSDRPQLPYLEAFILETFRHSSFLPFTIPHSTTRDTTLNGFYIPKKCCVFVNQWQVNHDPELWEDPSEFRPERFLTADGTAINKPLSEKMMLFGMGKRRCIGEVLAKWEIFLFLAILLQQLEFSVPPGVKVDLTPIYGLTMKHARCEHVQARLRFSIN

Regarding `C[C@@H]1C[C@H]2[C@@H]3CCC4=CC(=O)C=C[C@]4(C)[C@@]3(F)[C@@H](O)C[C@]2(C)[C@@]1(O)C(=O)CO`, the Potency in [1], in [2], in test [3], in [4], in test [5] and in test [6] was > 92 µM in each case.
As for `Cc1ccc(NC(=O)c2cccc(N(C)C)c2)cc1NC(=O)c1ccc(O)cc1`, the Potency in [7] is 1.26 µM (active).
As for `NCC1CCC(C(=O)O)CC1` (configuration not stated), the outcome in test [8] and in test [9] was inactive. Besides, the Potency result in test [7] is “inactive”.
`CN[C@H]1[C@@H](O[C@@H]2[C@H](O[C@@H]3[C@@H](O)[C@@H](O)[C@@H](N=C(N)N)[C@@H](O)[C@@H]3N=C(N)N)O[C@H](C)[C@@]2(O)C=O)O[C@@H](CO)[C@@H](O)[C@H]1O`: the result in test [8] and in test [9] was inactive. In addition, in [7], the Potency result was “inactive”.
In the case of `NC(=O)c1nnn(Cc2cc(Cl)c(C(=O)c3ccc(Cl)cc3)c(Cl)c2)c1N`, the Potency in test [10] was > 11.4 µM. Moreover, the outcome in test [8] and in [9] was inactive. Also, the activity change, negative = inhibition in [7] was -2.2% [at 2.29 µM].
With `CN(C)c1ccccc1CN1CCCN(Cc2ccccc2N(C)C)C1c1ccncc1`, in [10], the Potency is > 11.4 µM. In addition, the outcome in test [8] and in test [9] was inactive. Besides, in test [7], the Potency entry is “inactive”.
As to `CN(C)CCN(Cc1ccc(Cl)cc1)c1ccccn1`, in test [7], the Potency was 12.6 µM (active).
For the molecule `O=S(=O)(O)c1ccc2cc(N=Nc3cc(S(=O)(=O)O)c4cccnc4c3O)ccc2c1`, in test [10], the Potency is > 11.4 µM. For the same molecule, the result in test [8] and in test [9] was inactive. Also, in test [7], the activity change, negative = inhibition was -18.8% [at 2.29 µM].
In the case of `Clc1ccc(COC(Cn2ccnc2)c2ccc(Cl)cc2Cl)c(Cl)c1` (configuration not stated), the Potency in test [7] was 1.26 µM (active).
